Data from PubChem BioAssay (NCI).
“And” between values parts separate entries of the source, which are not always exact repeats. Identical values can stand only once. Compounds without any hit were thinned out: in the full panel of roughly 83,000, 20% have a hit.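 Single-concentration screen, 48 h exposure, 96-well plates. Endpoint: percent growth. Below 10 = active.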 The source made the active and inactive calls.

Test system: MDA-MB-468 breast
Experiment: NCI-60 one-dose screen, 48 h (100 = growth as untreated, 0 = no growth, -100 = all killed)
Conditions: 10 µM unless noted

Structure (SMILES) | growth
CCC12CCC3c4ccc(O)cc4CCC3C1CC(O)C2O (stereo not given) | 58.4% (inactive)
O=[N+]([O-])c1cccc2nsnc12 | 93.1% (inactive)
FC(F)(F)c1cc(Br)cc(-c2cc(-c3ccc4c(c3)OCCO4)[nH]n2)c1 | 40.6% (inactive)
O=c1oc2c(C(F)(F)F)cccc2cc1-c1csc(Nc2ccc(OCCF)cc2)n1 | 5.55% (active)
Nc1ncnc2c1N=C(c1ccc(F)cc1)CC(c1cccc(Nc3ccnc4cc(Cl)ccc34)c1)N2 (stereo not given) | 74.1% (inactive)
COc1cc(C(O)C2C(=O)OCC2C2(c3ccc4c(c3)OCO4)SCCCS2)cc(OC)c1OC (stereo not given) | 92.2% (inactive)
O=C(Nc1c(Cl)cc(Cl)cc1Cl)ON=C1CCCCC1 | 96.7% (inactive)
COC(CC(F)F)c1cn(S(=O)(=O)c2ccc(C)cc2)c2ccccc12 (stereo not given) | 8.95% (active)
Cc1ccc(C(C)C)c(OCc2ccc(C(=O)N/N=C/c3cccc(O)c3O)cc2)c1 | 75.7% (inactive)
O=C1/C(=C/c2ccccc2O)CC/C1=C\c1ccccc1O | 34.3% (inactive)
Cc1cccc2nc3ccccc3c(Nc3ccc(NS(C)(=O)=O)cc3)c12 | 67.9% (inactive)
COc1ccc(-n2c(=O)sc3c(Cl)nc(C)nc32)c(OC)c1 | 57.8% (inactive)
Cc1ccc(/C=C(\C#N)c2cc3ccccc3n2C)cc1 | 23.6% (inactive)
Cc1cc(C)c2c(n1)sc1c(Nc3ccc(OCc4ccccc4)cc3)ncnc12 | 101% (inactive)
CN1CCN(Cc2ccc(NC(=O)c3cncc(C#Cc4cnc5ccc(NC6CCOCC6)nn45)c3)cc2C(F)(F)F)CC1 | -88.5% (active)
CCCCCCNC(=O)Oc1ccc(/C(=C(\C)c2ccc(Cl)cc2)c2ccc(OCCN(CC)CC)cc2)cc1 | 52.4% (inactive)
CCC(C)C(N)C(=O)NNc1n[nH]c(=S)n1N (stereo not given) | 104% (inactive)
CCCCC(CC)OC(=O)C(Br)CC (stereo not given) | 106% (inactive)
O=C(Nc1cccc(Cl)c1)c1cc2ccccc2cc1O | 55.4% (inactive) and 17.8% (inactive)
COc1ccc(-c2cc(=O)c3c(OC)c4ccoc4cc3o2)cc1 | 101% (inactive)

Structure (SMILES) | growth
CC1(C)CC(=O)c2cc3c(N)c(C(=O)Nc4ccc(Cl)cc4)sc3nc2C1 | 110% (inactive)
O=C(Nc1ccc(F)cc1F)c1cc(Br)ccc1O | -19.6% (active)
CCN(C(=O)c1cc2ccccc2[nH]1)[C@H]1CCC[C@@H](NCc2ccc(OC)cc2)C1 | 80.7% (inactive)
O=C(Nc1nc(-c2ccc(Cl)cc2)nc2c1sc(=S)n2-c1ccccc1)C(F)(F)F | 70.1% (inactive)
O=C(Nc1ncc(Cc2ccccc2)s1)c1sc2ccccc2c1Cl | 7.07% (active)
Cn1cc2c(c1)-c1nc(Nc3ccccc3)ncc1CC2 | 47.6% (inactive)
COc1ccc(NC(=O)CSc2nc3ccccc3c(=O)n2Cc2cc(OC)c(OC)c(OC)c2)cc1 | 104% (inactive)
CCCC(=O)c1cc(C)ccc1OC | 113% (inactive)
CCCC(=O)NC(c1cccnc1)c1cc(Cl)c2cccnc2c1O (stereo not given) | 30.2% (inactive)
CCCCN[C@H]1CC[C@@]2(C)[C@@H](CC[C@@]3(C)[C@H]2[C@H](O)C[C@H]2/C(=C(\CCC=C(C)C)C(=O)OC)[C@@H](OC(C)=O)C[C@@]23C)[C@@H]1C | 88.9% (inactive)
COc1ccc2c(NCCCCCCCCNc3c4ccccc4nc4cc(OC)ccc34)c3ccccc3nc2c1 | -100% (active)
COc1ccc(/C=C/C(=O)C(CC2CCC2)C(=O)/C=C/c2ccc(OC)c(OC)c2)cc1OC | -22.2% (active)
COc1cc(/C=C/c2cc(/C=C/c3ccc(O)c(OC)c3)n(C(=O)Nc3ccc(C)cc3)n2)ccc1O | -29.1% (active)
Cn1cc(-c2nc(-c3c[nH]c4ncccc34)cs2)c2cccnc21 | -6.43% (active)
CCCCCOC(=O)Nc1nc(=O)n(C2O[C@H](C)[C@@H](O)[C@H]2O)cc1F (stereo not given in full) | 99.1% (inactive)
CC(C)(C)OC(=O)CC1(O)CCCCC1 | 94.5% (inactive)
Nc1nc(N)nc(NCc2ccccc2)n1 | 114% (inactive)
Cc1c(Nc2nnc(SCC(=O)Nc3sc4c(c3C#N)CCCC4)s2)c(=O)n(-c2ccccc2)n1C | 107% (inactive)
C=CCNc1nc(NN2C(=O)c3cccc4cccc(c34)C2=O)nc(-n2cnc3ccccc32)n1 | 80.5% (inactive)
CCCCCCCNc1nc(C=O)ncc1-c1ccc(C(F)(F)F)cc1 | 103% (inactive)
